In PubChem BioAssay (Tox21) one finds outcome data, which are given here for 30 compounds.

Calls of active or inactive are those of the source. The call rests on the fitted dose curve; in most records, active means well fitted curve in the direction sought with a large enough effect in the repeat runs; inconclusive means weak or mixed curves; inactive means flat fitted curve, though single readings scatter.

This assay is described as follows: qHTS assay to test for compound auto fluorescence at 590 nm (red) in HEK293 cells (AID 720679). To be noted: red autofluorescence 540/590 nm; series mostly up to 46 µM. In a few lines: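 HEK293 cells (2,000/well, medium with 10% dialyzed FBS) attached for 4-5 hr at 37C, received 23 nL compound and were incubated overnight at 37C, 5% CO2. Red fluorescence was then read at 540/590nm Ex/Em, referenced to Rose Bengal sodium.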
On the technique in general: In qHTS, concentration-response curves come from the screen itself.
With `O=C[C@H](O)[C@@H](O)[C@H](O)[C@H](O)CO`, the call was inactive. For `CCOC(=O)c1cccc(N)c1` the value was “inactive”; for `CCO[Si](CCC1CCC2OC2C1)(OCC)OCC` (stereo not given), “inactive”; for `FC(F)OC(Cl)C(F)(F)F` (stereo not given), “inactive”. For the compound `CN1C(=O)N(C)C(O)C1O` (stereo not given), the compound was classed as inactive. For `O=C1NC(=O)[C@@]2(CCOc3ccc(F)cc32)N1` the value was “inactive”. `CCOC(=O)c1c(C)n(C)c2ccc(O)cc12`: the outcome was inactive. Then `O=C(CCCN1CCC(O)(c2cccc(C(F)(F)F)c2)CC1)c1ccc(F)cc1`, with “inactive”; and `CCN(Cc1ccncc1)C(=O)C(CO)c1ccccc1` (stereo not given), with “inactive”; and `CC(=O)CC(C)(C)C1CCCCC1`, with “inactive”. `Cc1cc2c(cc1S(N)(=O)=O)S(=O)(=O)CCC2`: the result was inactive.

Turning to `O=S(O)CO`, the compound was classed as inactive. For `CC(=O)OCC(CCn1cnc2cnc(N)nc21)COC(C)=O` the value was “inactive”; for `Cc1c(O)cccc1O`, “inactive”. Then `c1cnc(N2CCN(Cc3ccc4c(c3)OCO4)CC2)nc1`, with “inactive”; and `N=C(N)c1ccccc1`, with “inactive”. Then `N=c1nc(N2CCCCC2)cc(N)n1O`, with “inactive”; and `CC/C=C\CC/C=C/C(OCC)OCC`, with “inactive”. In the case of `COCCCOCCCOC`, the call was inactive. Then `COc1ccc(CCN(C)CCCC(C#N)(c2cc(OC)c(OC)c(OC)c2)C(C)C)cc1OC` (stereo not given), with “inactive”.

`CS(=O)(=O)O`: the compound was classed as inactive. `COc1nc(N)nc2c1ncn2[C@@H]1O[C@H](CO)[C@@H](O)[C@@H]1O`: the outcome was inactive. For `COC(=O)c1c(Cl)c(Cl)c(C(=O)OC)c(Cl)c1Cl` the value was “inactive”; for `OC[C@]1(O)OC[C@@H](O)[C@H](O)[C@@H]1O`, “inactive”. Consider `CN1CCC(=C2c3ccccc3CC(=O)c3sccc32)CC1`, for which the compound was classed as inactive. For `Brc1c(NC2=NCCN2)ccc2nccnc12` the value was “inactive”; for `O=C1CC2CC1C1CCCC21` (stereo not given), “inactive”.

`Cc1ccc(Cl)cc1Cl`: the compound was classed as inactive. Then `CC[N+](C)(C)c1cccc(O)c1`, with “inactive”. In the case of `COC(=O)CC(C)=O`, the compound was classed as inactive.
